Sampled rows, rich in hits. Any-hit rate of the full collection: about 4.2%.
ssDAF-12 act = activators of S. stercoralis DAF-12 nuclear receptor; HEK293 ssDAF-12/GRIP1 lit1-tk-luc reporter, luminescence; % of 3 µM dafachronic acid response; activation, % at 6.8 µM; 370,000 compounds, 1% hits; AID 652126;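 active means activation above the mean over all tested compounds plus 3 SD, cut at about 0.9% in these data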
hgDAF12 agonist = activates the H. glycines DAF-12 receptor ligand-binding domain. HEK293 GAL4-hgDAF12 UAS-luciferase reporter, agonist luminescence; normalized to butyrate control. activation, % at 6.8 µM. 370,000 compounds, 1.8% hits. AID 687014;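 active means activation above a cutoff set at the mean of all screened compounds plus 3 SD, cut at about 10% in these data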
hcDAF12 agonist = H. contortus DAF-12 activation, primary screen. HEK293 hcDAF-12 lit1-tk-luc reporter, luminescence; 0% DMSO, 100% Δ7-dafachronic acid. activation, % at 6.8 µM. 370,000 compounds, 1.4% hits;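 active means activation above the mean of all tested compounds plus 3 SD, cut at about 5.5% in these data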
Wnt act = activators of Wnt/beta-catenin signaling. Wnt/beta-catenin reporter cell assay, activator, plate reader. activation, % at 9.35 µM. 300,000 compounds, 1.2% hits. AID 743398; in the data active means activation above about 30%, passing the limit was not always enough; inconclusive means no clear call, values can overlap the other calls
DAX1 inh = blocks DAX1 repression of SF-1 activated StAR promoter | HEK293T StAR-luciferase reporter, SF-1/DAX-1 repression relief | inhibition, % at 6.8 µM | 370,000 compounds, 1.1% hits | AID 652010;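 active means inhibition above the mean over all tested compounds plus 3 SD, cut at about 3.6% in these data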;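 further: higher inhibition means more luminescence from relief of DAX-1 repression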
esBAF inh = inhibitors of esBAF chromatin remodeling in mouse ES cells; AID 602393; Bmi1-luciferase knock-in reporter, 24 h; 100% = twice the neutral-well signal; 350,000 compounds, 2% hits; reporter increase, % at 12.5 µM; in the data active means activation above about 40%; inconclusive means no clear call, values can overlap the other calls;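 further: a rise in the Bmi1 reporter signal indicates esBAF inhibition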
hgDAF12 conf = hgDAF-12 agonism, confirmation assay; 3,300 compounds, 80% hits; HEK293 GAL4-hgDAF12 luciferase reporter, agonist mode; percent of butyrate response; activation, % at 6.8 µM; shares compounds with hgDAF12 agonist; AID 743050;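 active means mean activation over triplicate wells above the hit cutoff derived from the earlier primary screen, cut at about 11% in these data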
LXR ag 2 = counter-screen for DAF-12 agonists: agonists of human LXR-beta; shares compounds with hgDAF12 agonist; HEK293 Gal4-LXR luciferase reporter, 24 h; activation, % at 6.8 µM; 3,300 tested, under 10 active; AID 743051;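 active means mean activation of the triplicate above a set limit carried over from the primary screen, none filed active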
Target sequence (P55055 whole entry, looked up, the tested form may be a part): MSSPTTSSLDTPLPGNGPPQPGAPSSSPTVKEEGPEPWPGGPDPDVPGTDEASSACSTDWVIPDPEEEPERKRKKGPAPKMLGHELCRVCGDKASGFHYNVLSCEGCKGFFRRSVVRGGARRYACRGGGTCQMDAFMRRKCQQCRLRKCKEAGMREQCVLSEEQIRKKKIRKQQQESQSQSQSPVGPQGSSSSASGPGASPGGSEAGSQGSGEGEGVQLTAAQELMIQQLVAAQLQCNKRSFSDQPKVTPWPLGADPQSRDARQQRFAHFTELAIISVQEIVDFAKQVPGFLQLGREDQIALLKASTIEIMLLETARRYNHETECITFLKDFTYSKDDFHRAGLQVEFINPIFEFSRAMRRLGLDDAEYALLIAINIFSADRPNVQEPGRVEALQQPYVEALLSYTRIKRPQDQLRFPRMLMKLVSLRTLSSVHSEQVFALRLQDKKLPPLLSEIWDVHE
Large screens that a line does not name were inactive (follow-up assays come after a bar, where shown).

C[C@H](NC(=O)C[C@H]1CC[C@H](NC(=O)CN2CCOCC2)[C@@H](CO)O1)c1ccccc1	none (no result: ssDAF-12 act, hgDAF12 agonist, hcDAF12 agonist, Wnt act, DAX1 inh)
Cc1ccc(Cl)c(OCC(=O)Nc2ccc3c(c2)OCCO3)c1	hgDAF12 agonist 14, esBAF inh 86 (no result: Wnt act) | hgDAF12 conf 15 | LXR ag 2 inactive
Cc1noc(C)c1NC(=O)N(C)C[C@@H]1Oc2ccc(NC(=O)CCN3CCOCC3)cc2C(=O)N([C@H](C)CO)C[C@@H]1C	none (no result: ssDAF-12 act, hgDAF12 agonist, hcDAF12 agonist, Wnt act, DAX1 inh)
CC(C)c1ccc(C2OCCCO2)cc1	none
O=C(C[C@H]1C[C@H]2c3cc(NC(=O)Cc4ccncc4)ccc3O[C@H]2[C@@H](CO)O1)NCc1ccccc1	none (no result: ssDAF-12 act, hgDAF12 agonist, hcDAF12 agonist, Wnt act, DAX1 inh)
CC(C)(C)C(=O)N/C(N)=N/c1nc2ccccc2o1	ssDAF-12 act 1.5, hgDAF12 agonist 13, Wnt act 65 | hgDAF12 conf 15 | LXR ag 2 inactive
CCCCNC(=O)CN1C(=O)NC2(CCOc3ccccc32)C1=O (stereo unspecified)	none
COc1ccc(S(=O)(=O)N(C)C[C@@H]2Oc3ccc(NS(=O)(=O)c4cccs4)cc3C(=O)N([C@H](C)CO)C[C@H]2C)cc1	none (no result: ssDAF-12 act, hgDAF12 agonist, hcDAF12 agonist, Wnt act, DAX1 inh)
Cc1cc(NC(=O)c2ccoc2C)no1	none (no result: esBAF inh)
O=C(O)c1ccccc1C(=O)Nc1ccc(-c2csc(-c3ccccc3)n2)cc1	hgDAF12 agonist 16 (no result: Wnt act, esBAF inh) | hgDAF12 conf inactive | LXR ag 2 inactive
COc1cc(Cl)c(C)cc1NC(C)C(=O)Nc1cc(C(F)(F)F)ccc1N1CCOCC1 (stereo unspecified)	none (no result: esBAF inh)
C[C@@H]1CN([C@H](C)CO)C(=O)Cc2cc(NC(=O)NC3CCCCC3)ccc2O[C@H]1CN(C)CC1CC1	none (no result: ssDAF-12 act, hgDAF12 agonist, hcDAF12 agonist, Wnt act, DAX1 inh)
Cc1ccc(C)c(NC(=O)c2nc(Cl)ccc2Cl)c1	hgDAF12 agonist 14 | hgDAF12 conf inactive | LXR ag 2 inactive
C[C@@H]1CCCCO[C@H](CN(C)C(=O)CCC(F)(F)F)[C@H](C)CN([C@@H](C)CO)C(=O)c2cc(NS(=O)(=O)c3cccs3)ccc2O1	none (no result: ssDAF-12 act, hgDAF12 agonist, hcDAF12 agonist, Wnt act, DAX1 inh)
C[C@H]1CN([C@@H](C)CO)C(=O)c2cccc(NS(=O)(=O)c3cn(C)cn3)c2O[C@H]1CN(C)Cc1ccc(-c2ccccc2)cc1	none (no result: ssDAF-12 act, hgDAF12 agonist, hcDAF12 agonist, Wnt act, DAX1 inh)
O=C(Nc1ccccc1)c1cc(C2CCCN(C(=O)c3cccs3)C2)on1 (stereo unspecified)	hgDAF12 agonist 14, Wnt act 34, esBAF inh 56 | hgDAF12 conf 13 | LXR ag 2 inactive
Brc1ccccc1C1CC(c2ccccc2)=Nc2ccccc2N1 (stereo unspecified)	hgDAF12 agonist 14 (no result: esBAF inh) | hgDAF12 conf inactive | LXR ag 2 inactive
O=C(NC1CCC1)[C@H]1[C@H](CO)[C@H]2Cn3c(ccc(/C=C/c4ccccc4)c3=O)[C@H]2N1Cc1cncnc1	none (no result: ssDAF-12 act, hgDAF12 agonist, hcDAF12 agonist, Wnt act, DAX1 inh)
Cc1cc(N2CCN(c3ccccc3)CC2)nc2ccccc12	none
O=C(COc1cc(Cl)c(Cl)cc1Cl)Nc1cccc(O)c1	hgDAF12 agonist 17, Wnt act 45 (no result: esBAF inh) | hgDAF12 conf 18 | LXR ag 2 inactive
CCC(CC)c1nnc(NC(=O)C2COc3ccccc3O2)s1 (stereo unspecified)	hgDAF12 agonist 14 (no result: Wnt act) | hgDAF12 conf inactive | LXR ag 2 inactive
O=C(NC(=S)Nc1ccccc1N1CCCCC1)c1ccco1	none
COc1ccc(N2C(=O)CCC2=O)c(OC)c1	hgDAF12 agonist 13 (no result: esBAF inh) | hgDAF12 conf inactive | LXR ag 2 inactive
COC(=O)C1C(=O)c2c([nH]c(C(=O)OC3CCCCC3)c2C)CC1C (stereo unspecified)	hgDAF12 agonist 15, Wnt act inconclusive, esBAF inh 63 | hgDAF12 conf 12 | LXR ag 2 inactive
CCCC#Cc1cnc2c(c1)C(=O)N([C@@H](C)CO)C[C@H](C)[C@@H](CN(C)Cc1ccncc1)O2	none (no result: ssDAF-12 act, hgDAF12 agonist, hcDAF12 agonist, Wnt act, DAX1 inh)
O=C1CCCCCN1CP(=O)(O)CCc1ccccc1	none
